Laboratory results published in PubChem BioAssay (EPA / NIEHS).
“And” between values parts separate entries of the source, which are not always exact repeats. Equal entries are not always repeated. Inconclusive results are not listed. The source made the active and inactive calls. The calls were made as follows, unless noted: active = hit-call score of the fitted dose curve at least 0.9, where 1 is the maximum; inactive = score below 0.9.

How the values were obtained:
[1] = ACEA_ER_80hr: ACEA Biosciences xCELLigence Real-Time Cell Analysis on Estrogen Receptor Agonism for Proliferation (AID 2282667; active = hit-call score of the fitted dose curve at least 0.9, where 1 is the maximum); settings: T47D proliferation, impedance (xCELLigence), 80 h
Method in brief: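 Cell-growth kinetics were measured by impedance in T47D cells treated continuously with compound (top 100 uM final, 1:4 steps, 8 points). Activity at 80 h was scored as signal gain over the DMSO baseline.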

[2] = ATG_CRE_CIS: Attagene CIS-FACTORIAL HepG2 Assay for human cAMP Responsive Element (CRE) binding protein 3 (AID 2282926); settings: HepG2 CRE cis-reporter, Attagene multiplexed mRNA; actives raise or lower the signal
Method in brief: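 Cells carrying cis-regulated reporter constructs respond through their own endogenous factors. After 24 h treatment, RNA is reverse-transcribed, amplified, labelled and sized by capillary electrophoresis; up- and down-regulation are both scored against vehicle.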

[3] = target: CCAAT/enhancer-binding protein beta (Homo sapiens) (UniProt P17676); experiment: ATG_C_EBP_CIS: Attagene CIS-FACTORIAL HepG2 Assay for human CCAAT/Enhancer Binding Protein (C/EBP) beta (AID 2282927); settings: HepG2 Attagene cis-factorial transcription factor reporter; actives raise or lower the signal
Method in brief: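 Following a 24 h incubation with test chemical, transfected HepG2 cells yielded RNA whose reporter transcripts were quantified by RT-PCR and fluorescent capillary electrophoresis, with DMSO serving as baseline for bidirectional fitting.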

[4] = ATG_CMV_CIS: Attagene CIS-FACTORIAL HepG2 Assay for human CMV (Internal Marker) (AID 2282928); settings: HepG2 CMV promoter reporter, transcription factor profiling; actives raise or lower the signal;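 also: endpoint acts as a background internal control marker rather than a target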
Method in brief: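 Fluorescence intensity of RT-PCR-derived reporter fragments, resolved by capillary electrophoresis, gives the signal. HepG2 liver cells bearing transfected cis-element reporters were treated 24 h; activity in either direction was fit relative to DMSO-treated controls.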

[5] = ATG_DR4_LXR_CIS: Attagene CIS-FACTORIAL HepG2 Assay for human Liver X Receptor (LXR), DR4 submotif (AID 2282929); settings: HepG2 Attagene DR4 cis-reporter, mRNA transcription; actives raise or lower the signal
Method in brief: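 HepG2, transient MRTU transfection, cis-element (DR4) promoter; 24 h compound exposure; total RNA → oligo(dT) RT → PCR → 6-FAM primer extension → HpaI cut → CE. Gain/loss vs DMSO, bidirectional fit.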

[6] = target: Aryl hydrocarbon receptor (Homo sapiens) (UniProt P35869); experiment: ATG_Ahr_CIS: Attagene CIS-FACTORIAL HepG2 Assay for human Aryl Hydrocarbon Receptor (Ahr) (AID 2282930); settings: HepG2 AhR cis-factorial reporter transcription; actives raise or lower the signal
Method in brief: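 Values derive from bidirectional fitting against DMSO negative control. Underlying signal: cis-element reporter mRNA in transiently transfected HepG2, harvested 24 h post-dose and measured by RT-PCR plus capillary electrophoresis.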

[7] = ATG_AP_1_CIS: Attagene CIS-FACTORIAL HepG2 Assay for human Activator Protein 1 (AP-1) (AID 2282931); settings: HepG2 Attagene cis-factorial AP-1 reporter mRNA; actives raise or lower the signal
Method in brief: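 Transient MRTU transfection of HepG2 → 24 h chemical treatment → RNA isolation, RT-PCR, 6-FAM labelling, HpaI digest → capillary electrophoresis. Fit: bidirectional, DMSO negative control.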

[8] = ATG_BRE_CIS: Attagene CIS-FACTORIAL HepG2 Assay for human Bone Morphogenetic Protein (BMP) Response Element (BRE) (AID 2282933); settings: HepG2 BMP response element reporter, Attagene transcription factor profiling; actives raise or lower the signal
Method in brief: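 Fluorescence-labelled reporter cDNA fragments, separated by capillary electrophoresis, gave the signal for this component of a 52-readout multiplex. HepG2 cells were transfected, exposed to chemicals for 24 h, and compared with DMSO using bidirectional fitting.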

[9] = target: Retinoic acid receptor alpha (Homo sapiens) (UniProt P10276); experiment: ATG_DR5_RAR_CIS: Attagene CIS-FACTORIAL HepG2 Assay for human Retinoic Acid Receptor Alpha (RARE), DR5 submotif (AID 2282934); settings: HepG2 Attagene cis-factorial RARE DR5 reporter, mRNA; actives raise or lower the signal
Method in brief: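 Endpoint fitted in both directions relative to DMSO as negative control. It reflects DR5 cis-element reporter mRNA induction in transiently transfected HepG2 cells, measured 24 h after dosing through RT-PCR and fluorescent capillary electrophoresis.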

[10] = ATG_AP_2_CIS: Attagene CIS-FACTORIAL HepG2 Assay for human Activator Protein 2 (AP-2) (AID 2282932); settings: HepG2 AP-2 cis-reporter, Attagene transcription factor profiling; actives raise or lower the signal
Method in brief: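 Assay in transfected HepG2 with promoter-regulated reporters, 24 h incubation after dosing. Signal is reporter mRNA fluorescence (RT-PCR, capillary electrophoresis), analysed for both increases and decreases relative to DMSO controls.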

Retinoic acid receptor alpha (Homo sapiens), sequence (P10276 whole entry, looked up): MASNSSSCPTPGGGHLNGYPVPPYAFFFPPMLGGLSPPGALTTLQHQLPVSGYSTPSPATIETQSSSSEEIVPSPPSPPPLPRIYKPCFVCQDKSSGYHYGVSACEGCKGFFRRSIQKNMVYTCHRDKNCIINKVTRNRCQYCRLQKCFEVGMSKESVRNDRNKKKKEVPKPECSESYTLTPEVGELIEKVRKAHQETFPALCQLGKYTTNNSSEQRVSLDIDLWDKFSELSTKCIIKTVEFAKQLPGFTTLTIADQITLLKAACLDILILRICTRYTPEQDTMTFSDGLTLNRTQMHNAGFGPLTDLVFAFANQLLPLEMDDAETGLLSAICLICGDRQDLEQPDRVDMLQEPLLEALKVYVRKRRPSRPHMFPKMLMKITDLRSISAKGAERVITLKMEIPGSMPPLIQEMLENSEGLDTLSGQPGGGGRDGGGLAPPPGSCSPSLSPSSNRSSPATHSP
CCAAT/enhancer-binding protein beta (Homo sapiens), sequence (P17676 whole entry, looked up): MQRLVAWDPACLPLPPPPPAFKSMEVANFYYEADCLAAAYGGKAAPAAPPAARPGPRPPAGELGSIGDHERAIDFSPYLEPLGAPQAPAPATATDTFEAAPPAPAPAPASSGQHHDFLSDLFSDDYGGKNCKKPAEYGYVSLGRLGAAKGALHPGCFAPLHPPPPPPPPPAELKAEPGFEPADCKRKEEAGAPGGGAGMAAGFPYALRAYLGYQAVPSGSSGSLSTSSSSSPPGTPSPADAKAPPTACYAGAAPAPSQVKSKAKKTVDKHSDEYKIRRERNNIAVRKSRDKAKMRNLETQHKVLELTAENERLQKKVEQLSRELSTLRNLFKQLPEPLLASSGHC
Aryl hydrocarbon receptor (Homo sapiens), sequence (P35869 whole entry, looked up): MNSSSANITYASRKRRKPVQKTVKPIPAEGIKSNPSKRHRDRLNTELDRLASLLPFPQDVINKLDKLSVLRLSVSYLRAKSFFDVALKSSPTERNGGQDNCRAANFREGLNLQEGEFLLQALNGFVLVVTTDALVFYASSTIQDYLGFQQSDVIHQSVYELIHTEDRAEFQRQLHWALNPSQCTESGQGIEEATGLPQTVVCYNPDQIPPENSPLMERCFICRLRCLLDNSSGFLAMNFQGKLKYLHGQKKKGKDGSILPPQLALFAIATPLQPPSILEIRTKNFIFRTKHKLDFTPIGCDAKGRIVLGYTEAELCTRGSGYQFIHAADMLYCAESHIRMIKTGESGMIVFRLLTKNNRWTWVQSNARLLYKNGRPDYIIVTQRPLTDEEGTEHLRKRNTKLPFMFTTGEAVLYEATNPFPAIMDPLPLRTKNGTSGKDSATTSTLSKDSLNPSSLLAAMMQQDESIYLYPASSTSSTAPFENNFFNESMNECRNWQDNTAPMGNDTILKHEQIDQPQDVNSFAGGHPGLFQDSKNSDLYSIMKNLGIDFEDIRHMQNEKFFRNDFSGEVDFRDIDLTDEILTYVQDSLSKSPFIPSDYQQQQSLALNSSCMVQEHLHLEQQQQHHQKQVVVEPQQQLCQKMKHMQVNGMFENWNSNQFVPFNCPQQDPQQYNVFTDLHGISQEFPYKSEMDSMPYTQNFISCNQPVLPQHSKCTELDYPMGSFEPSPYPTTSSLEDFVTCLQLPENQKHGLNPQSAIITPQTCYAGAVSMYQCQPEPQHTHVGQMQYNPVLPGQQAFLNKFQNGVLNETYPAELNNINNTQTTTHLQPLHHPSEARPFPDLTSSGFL

Compound | outcome [1] | outcome [2] | outcome [3] | outcome [4] | outcome [5] | outcome [6] | outcome [7] | outcome [8] | outcome [9] | outcome [10] | AC50 [1] | AC50 [6] | AC50 [5] | AC50 [4] | AC50 [7] | AC50 [2] | AC50 [8]
CCC(=O)OCCc1ccccc1 | inactive | inactive | inactive | inactive | inactive | inactive | inactive | inactive | inactive | – | – | – | – | – | – | – | –
CCCCOc1ccc(N)cc1 | inactive | inactive | inactive | inactive | inactive | inactive | inactive | inactive | inactive | – | – | – | – | – | – | – | –
FC(F)(F)C(F)(F)C(F)(F)C(F)(F)C(F)(F)C(F)(F)C(F)(F)C(F)(F)CCS | inactive | inactive | inactive | inactive | inactive | inactive | inactive | inactive | inactive | inactive | – | – | – | – | – | – | –
CN(C)Cc1ccccc1O | – | inactive | inactive | inactive | inactive | inactive | inactive | inactive | inactive | – | 4.58 µM (active) | – | – | – | – | – | –
CCCCCCOC(=O)c1ccccc1O | inactive | inactive | inactive | inactive | inactive | inactive | inactive | inactive | inactive | inactive | – | – | – | – | – | – | –
O=S(=O)(O)c1ccc2ccccc2c1 | inactive | inactive | inactive | inactive | inactive | – | inactive | inactive | – | – | – | 42.7 µM (active) and 40.3 µM (active) | – | – | – | – | –
CCO[Si](CCC(F)(F)C(F)(F)C(F)(F)C(F)(F)C(F)(F)C(F)(F)F)(OCC)OCC | inactive | inactive | inactive | inactive | inactive | inactive | inactive | inactive | inactive | – | – | – | – | – | – | – | –
CCCCCCOC(=O)c1ccccc1 | inactive | inactive | inactive | inactive | inactive | – | inactive | inactive | inactive | – | – | 50.4 µM (active) | – | – | – | – | –
Nc1ccc(S(=O)(=O)Nc2nccs2)cc1 | inactive | inactive | inactive | inactive | inactive | inactive | inactive | inactive | inactive | – | – | – | – | – | – | – | –
Cc1ccc(S(=O)(=O)NCl)cc1 | inactive | inactive | inactive | inactive | inactive | – | inactive | inactive | – | inactive | – | 66.9 µM (active) and 61.9 µM (active) | – | – | – | – | –
O=C(C=Cc1ccccc1)OCC=Cc1ccccc1 | inactive | inactive | inactive | inactive | – | inactive | inactive | inactive | inactive | inactive | – | – | 24.3 µM (active) | – | – | – | –
COC(=O)CCC(F)(F)C(F)(F)C(F)(F)C(F)(F)F | inactive | inactive | inactive | inactive | inactive | inactive | inactive | inactive | inactive | inactive | – | – | – | – | – | – | –
C(=C(c1ccccc1)c1ccccc1)c1ccccc1 | – | inactive | inactive | – | – | inactive | – | inactive | inactive | inactive | 0.647 µM (active) | – | 59 µM (active) | 30 µM (active) | 36.7 µM (active) | – | –
C=C(C)C(=O)OCCC(F)(F)C(F)(F)C(F)(F)C(F)(F)C(F)(C(F)(F)F)C(F)(F)F | inactive | inactive | inactive | inactive | inactive | inactive | inactive | inactive | inactive | – | – | – | – | – | – | – | –
CCN(CC)c1ccc2c(C)cc(=O)oc2c1 | inactive | – | inactive | – | inactive | inactive | inactive | – | inactive | inactive | – | – | – | 26.5 µM (active) | – | 30.7 µM (active) | 143 µM (active)
O=C(Cl)C(F)(F)C(F)(F)C(F)(F)C(F)(F)C(F)(F)C(F)(F)C(F)(F)C(F)(F)F | inactive | inactive | inactive | inactive | – | inactive | – | inactive | inactive | inactive | – | – | 13 µM (active) | – | 16.1 µM (active) | – | –
Nc1ccc([N+](=O)[O-])cc1O | inactive | inactive | inactive | inactive | inactive | – | inactive | inactive | inactive | inactive | – | 25.5 µM (active) | – | – | – | – | –
CCCCCCCCC(F)(F)C(F)(F)C(F)(F)C(F)(F)C(F)(F)C(F)(F)F | inactive | inactive | inactive | inactive | inactive | inactive | inactive | inactive | inactive | – | – | – | – | – | – | – | –
O=C(OCCOCCOCCOC(=O)c1ccccc1)c1ccccc1 | – | inactive | inactive | inactive | inactive | inactive | inactive | inactive | inactive | inactive | 10.8 µM (active) | – | – | – | – | – | –
Oc1ccc(Nc2ccccc2)cc1 | inactive | inactive | inactive | – | inactive | inactive | inactive | inactive | inactive | inactive | – | – | – | 41.8 µM (active) | – | – | –
CC/C=C\CCOC(=O)c1ccccc1 | inactive | inactive | inactive | inactive | inactive | inactive | inactive | inactive | inactive | inactive | – | – | – | – | – | – | –
